Measurements as given in PubChem BioAssay (NCATS).
For part of these data: Results with a measured potency or affinity are listed apart. Activity calls are given as the source filed them.

Tests used:
[1] = Ebola virus entry assay, blue channel fluorescence
[2] = Ebola virus entry assay, green fluorescence channel
[3] = Ebola virus entry assay, ratio channel readout
[4] = Ebola virus entry assay, blue channel fluorescence; remark: listed apart in the source
[5] = Ebola virus entry assay, ratio channel
[6] = Ebola virus entry assay, green channel fluorescence
[7] = Ebola virus entry assay, blue channel fluorescence; remark: listed apart in the source

Measured: AC50

CCN(CC)C(=O)/C(C#N)=C/c1cc(O)c(O)c([N+](=O)[O-])c1
inactive: all assays above

COc1c(N2C[C@@H]3CCCN[C@@H]3C2)c(F)cc2c(=O)c(C(=O)O)cn(C3CC3)c12
inactive: all assays above

CN1[C@@H]2CC[C@H]1CC(OC(c1ccccc1)c1ccccc1)C2 (some centres undefined)
inactive: [2]
active: [1] 5.01 µM | [3] 3.55 µM

CC(C)[C@H]1C(=O)N2CCC[C@H]2[C@]2(O)O[C@](NC(=O)[C@@H]3C[C@@H]4c5cccc6[nH]cc(c56)C[C@H]4N(C)C3)(C(C)C)C(=O)N12
inactive: [1] | [2] | [3]

NCCCCCC(=O)O
inactive: all assays above

O=C(O)C[C@H](O)C[C@H](O)/C=C/c1c(C2CC2)nc2ccccc2c1-c1ccc(F)cc1
inactive: [1] | [2] | [3]

CO[C@H]1C[C@@H]2CC[C@@H](C)[C@@](O)(O2)C(=O)C(=O)N2CCCC[C@@H]2C(=O)O[C@H]([C@@H](C)C[C@@H]2CC[C@H](O)[C@H](OC)C2)CC(=O)[C@H](C)C=C(C)[C@@H](O)[C@@H](OC)C(=O)[C@H](C)C[C@H](C)C=CC=CC=C1C
inactive: [1] | [2] | [3]

COc1ccc2c(c1)C13CCCC[C@@H]1C(C2)N(C)CC3 (some centres undefined)
inactive: [1] | [2] | [3]

CN1CCN2c3ncccc3Cc3ccccc3C2C1 (centres undefined)
inactive: [1] | [2] | [3]
